# Data from PubChem BioAssay AID1159580 (chemical genetic matrix, 2015).
# “And” between values parts separate entries of the source, which are not always exact repeats. Identical values can stand only once. The whole screen tested about 5,500 compounds, of which about 2,000 (36%) were called active. Not shown: some 18% with an inconclusive outcome. This is one part of the list. Unmarked numbers belong to inactive results. Rule as the data show it: active = normalized growth mostly below about 0.91 (no sharp cut-off); inconclusive = no clear call, values can overlap the other calls; inactive = mostly above about 0.92.
# Experiment: chemical genetic growth profiling, strain panel (AID 1159580);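 also: tested at 20 µM; growth read once vehicle control cultures reached saturation at 30 °C; 1 = growth at the plate median or of vehicle wells; lower values mean less growth of the strain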
# Settings: S. cerevisiae deletion strains, growth OD
compound,measurement,setting,value
C=CC(C1=CC(=O)C=CC1=O)c1ccccc1 (stereo unspecified),normalized growth,"locus YAL021C, strain ccr4, stronger effect = lower value",1.01
same,normalized growth,"locus YAL026C, strain drs2, stronger effect = lower value",0.983
same,normalized growth,"locus YAL030W, strain snc1, stronger effect = lower value",1
same,normalized growth,"locus YBL061C, strain skt5, stronger effect = lower value",1
same,normalized growth,"locus YBR009C, strain hhf1, stronger effect = lower value",0.995
same,normalized growth,"locus YBR021W, strain FUR4, stronger effect = lower value",0.982
same,normalized growth,"locus YBR023C, strain chs3, stronger effect = lower value",1.01
same,normalized growth,"locus YBR171W, strain sec66, stronger effect = lower value",1.02
same,normalized growth,"locus YBR229C, strain ROT2, stronger effect = lower value",0.974
same,normalized growth,"locus YBR231C, strain swc5, stronger effect = lower value",1.01
same,normalized growth,"locus YBR279W, strain paf1, stronger effect = lower value",0.993
same,normalized growth,"locus YCL011C, strain gbp2, stronger effect = lower value",1.01
same,normalized growth,"locus YCL016C, strain dcc1, stronger effect = lower value",0.994
same,normalized growth,"locus YCL029C, strain bik1, stronger effect = lower value",1
same,normalized growth,"locus YCL061C, strain MRC1, stronger effect = lower value",0.993
same,normalized growth,"locus YCL069W, strain vba3, stronger effect = lower value",1
same,normalized growth,"locus YCR088W, strain abp1, stronger effect = lower value",1.01
same,normalized growth,"locus YDL005C, strain med2, stronger effect = lower value",1.01
same,normalized growth,"locus YDL035C, strain GPR1, stronger effect = lower value",0.937
same,normalized growth,"locus YDL040C, strain nat1, stronger effect = lower value",0.989
same,normalized growth,"locus YDL074C, strain BRE1, stronger effect = lower value",0.916
same,normalized growth,"locus YDL101C, strain DUN1, stronger effect = lower value",0.96
same,normalized growth,"locus YDL134C, strain PPH21, stronger effect = lower value",0.863 (active)
same,normalized growth,"locus YDL185W, strain tfp1, stronger effect = lower value",0.994
same,normalized growth,"locus YDL192W, strain arf1, stronger effect = lower value",0.956
same,normalized growth,"locus YDR001C, strain nth1, stronger effect = lower value",1.01
same,normalized growth,"locus YDR069C, strain doa4, stronger effect = lower value",1.01
same,normalized growth,"locus YDR101C, strain arx1, stronger effect = lower value",0.977
same,normalized growth,"locus YDR137W, strain rgp1, stronger effect = lower value",0.961
same,normalized growth,"locus YDR159W, strain sac3, stronger effect = lower value",1.03
same,normalized growth,"locus YDR162C, strain NBP2, stronger effect = lower value",0.778 (active)
same,normalized growth,"locus YDR195W, strain ref2",1.01
same,normalized growth,"locus YDR297W, strain sur2, stronger effect = lower value",0.996
same,normalized growth,"locus YDR318W, strain mcm21, stronger effect = lower value",0.953
same,normalized growth,"locus YDR334W, strain swr1, stronger effect = lower value",1.01
same,normalized growth,"locus YDR335W, strain msn5, stronger effect = lower value",0.999
same,normalized growth,"locus YDR388W, stronger effect = lower value",0.991
same,normalized growth,"locus YDR392W, strain spt3, stronger effect = lower value",0.917
same,normalized growth,"locus YDR502C, strain sam2, stronger effect = lower value",0.95
same,normalized growth,"locus YEL003W, strain gim4, stronger effect = lower value",0.982
same,normalized growth,"locus YEL037C, strain rad23, stronger effect = lower value",1.01
same,normalized growth,"locus YEL061C, strain CIN8 (second series), stronger effect = lower value",1.01
same,normalized growth,"locus YEL061C, strain CIN8, stronger effect = lower value",0.974
same,normalized growth,"locus YER015W, strain faa2, stronger effect = lower value",0.996
same,normalized growth,"locus YER016W, strain bim1, stronger effect = lower value",1
same,normalized growth,"locus YER110C, stronger effect = lower value",0.98
same,normalized growth,"locus YER111C, strain swi4, stronger effect = lower value",1
same,normalized growth,"locus YER155C, strain BEM2 (second series), stronger effect = lower value",0.895
same,normalized growth,"locus YER155C, strain BEM2, stronger effect = lower value",1.01
same,normalized growth,"locus YER167W, strain BCK2, stronger effect = lower value",0.947
same,normalized growth,"locus YFR010W, strain ubp6, stronger effect = lower value",1
same,normalized growth,"locus YGL078C, strain dbp3, stronger effect = lower value",0.995
same,normalized growth,"locus YGL086W, strain mad1, stronger effect = lower value",0.927 (active)
same,normalized growth,"locus YGL167C, strain pmr1, stronger effect = lower value",1.01
same,normalized growth,"locus YGL173C, strain kem1, stronger effect = lower value",1
same,normalized growth,"locus YGL227W, strain vid30, stronger effect = lower value",1.01
same,normalized growth,"locus YGL240W, strain doc1, stronger effect = lower value",0.964
same,normalized growth,"locus YGL248W, strain PDE1, stronger effect = lower value",0.907
same,normalized growth,"locus YGL253W, strain hxk2, stronger effect = lower value",1.02
same,normalized growth,"locus YGR078C, strain PAC10, stronger effect = lower value",0.805 (active)
same,normalized growth,"locus YGR135W, strain pre9, stronger effect = lower value",0.931
same,normalized growth,"locus YGR229C, strain SMI1, stronger effect = lower value",0.722 (active)
same,normalized growth,"locus YGR252W, strain gcn5, stronger effect = lower value",0.952
same,normalized growth,"locus YHR013C, strain ard1, stronger effect = lower value",1.04
same,normalized growth,"locus YHR027C, strain rpn1, stronger effect = lower value",1.01
same,normalized growth,"locus YHR030C, strain SLT2, stronger effect = lower value",0.984 and 1.06
same,normalized growth,"locus YHR079C, strain IRE1 (second series), stronger effect = lower value",0.98
same,normalized growth,"locus YHR079C, strain IRE1, stronger effect = lower value",1.02
same,normalized growth,"locus YHR094C, strain hxt1, stronger effect = lower value",0.993
same,normalized growth,"locus YHR129C, strain ARP1, stronger effect = lower value",0.957
same,normalized growth,"locus YHR142W, strain chs7, stronger effect = lower value",1.01
same,normalized growth,"locus YHR200W, strain rpn10, stronger effect = lower value",0.963
same,normalized growth,"locus YIL066C, strain RNR3, stronger effect = lower value",0.875
same,normalized growth,"locus YIL073C, strain SPO22, stronger effect = lower value",0.916
same,normalized growth,"locus YIL125W, strain kgd1, stronger effect = lower value",0.998
same,normalized growth,"locus YIR030C, strain dcg1, stronger effect = lower value",0.972
same,normalized growth,"locus YJL092W, strain hpr5, stronger effect = lower value",1.01
same,normalized growth,"locus YJL095W, strain BCK1 (second series), stronger effect = lower value",1.01
same,normalized growth,"locus YJL095W, strain BCK1, stronger effect = lower value",0.891 and 1.06
same,normalized growth,"locus YJL115W, strain asf1, stronger effect = lower value",1.01
same,normalized growth,"locus YJL129C, strain trk1, stronger effect = lower value",1.04
same,normalized growth,"locus YJL134W, strain LCB3, stronger effect = lower value",0.99
same,normalized growth,"locus YJL154C, strain vps35, stronger effect = lower value",0.997
same,normalized growth,"locus YJL164C, strain tpk1, stronger effect = lower value",0.984
same,normalized growth,"locus YJL166W, strain qcr8, stronger effect = lower value",0.991
same,normalized growth,"locus YJL168C, strain set2, stronger effect = lower value",0.992
same,normalized growth,"locus YJL187C, strain SWE1 (second series), stronger effect = lower value",0.937
same,normalized growth,"locus YJL187C, strain SWE1, stronger effect = lower value",1
same,normalized growth,"locus YJR043C, strain POL32, stronger effect = lower value",0.889
same,normalized growth,"locus YJR066W, strain TOR1, stronger effect = lower value",1
same,normalized growth,"locus YJR075W, strain HOC1, stronger effect = lower value",0.929
same,normalized growth,"locus YKL009W, strain mrt4, stronger effect = lower value",0.956
same,normalized growth,"locus YKL068W, stronger effect = lower value",1.05
same,normalized growth,"locus YKL085W, strain MDH1 (second series), stronger effect = lower value",0.978
same,normalized growth,"locus YKL085W, strain MDH1, stronger effect = lower value",0.978
same,normalized growth,"locus YKL160W, strain elf1, stronger effect = lower value",0.987
same,normalized growth,"locus YKR001C, strain vps1, stronger effect = lower value",0.887 (active)
same,normalized growth,"locus YKR026C, strain gcn3, stronger effect = lower value",1.01
same,normalized growth,"locus YKR091W, strain srl3, stronger effect = lower value",1.01
same,normalized growth,"locus YLL001W, strain dnm1, stronger effect = lower value",0.978
same,normalized growth,"locus YLL026W, stronger effect = lower value",1
same,normalized growth,"locus YLL041C, strain sdh2, stronger effect = lower value",1.01
same,normalized growth,"locus YLR027C, strain aat2, stronger effect = lower value",1.01
same,normalized growth,"locus YLR039C, strain RIC1, stronger effect = lower value",0.64 (active)
same,normalized growth,"locus YLR058C, strain SHM2, stronger effect = lower value",0.958
same,normalized growth,"locus YLR102C, strain apc9, stronger effect = lower value",0.978
same,normalized growth,"locus YLR113W, strain HOG1, stronger effect = lower value",1.02
same,normalized growth,"locus YLR221C, strain rsa3, stronger effect = lower value",0.992
same,normalized growth,"locus YLR258W, strain gsy2, stronger effect = lower value",1.01
same,normalized growth,"locus YLR262C, strain YPT6 (second series), stronger effect = lower value",0.969
same,normalized growth,"locus YLR262C, strain YPT6, stronger effect = lower value",0.551 (active)
same,normalized growth,"locus YLR268W, strain sec22, stronger effect = lower value",0.925
same,normalized growth,"locus YLR320W, strain mms22, stronger effect = lower value",0.983
same,normalized growth,"locus YLR330W, strain CHS5, stronger effect = lower value",0.882 (active)
same,normalized growth,"locus YLR342W, strain FKS1 (second series), stronger effect = lower value",0.794
same,normalized growth,"locus YLR342W, strain FKS1, stronger effect = lower value",1.02
same,normalized growth,"locus YLR357W, strain rsc2, stronger effect = lower value",0.988
same,normalized growth,"locus YLR370C, strain arc18, stronger effect = lower value",1.01
same,normalized growth,"locus YLR371W, strain rom2, stronger effect = lower value",0.973
same,normalized growth,"locus YLR384C, strain iki3, stronger effect = lower value",1.01
same,normalized growth,"locus YLR418C, strain cdc73, stronger effect = lower value",0.823 (active)
same,normalized growth,"locus YML016C, strain PPZ1, stronger effect = lower value",0.976
same,normalized growth,"locus YML032C, strain rad52, stronger effect = lower value",0.965
same,normalized growth,"locus YML120C, strain ndi1, stronger effect = lower value",0.998
same,normalized growth,"locus YML124C, strain tub3, stronger effect = lower value",0.971
same,normalized growth,"locus YMR058W, strain fet3, stronger effect = lower value",1
same,normalized growth,"locus YMR078C, strain ctf18, stronger effect = lower value",0.963
same,normalized growth,"locus YMR125W, strain sto1, stronger effect = lower value",1.02
same,normalized growth,"locus YMR129W, stronger effect = lower value",1
same,normalized growth,"locus YMR205C, strain PFK2, stronger effect = lower value",0.997
same,normalized growth,"locus YMR223W, strain ubp8, stronger effect = lower value",0.971
same,normalized growth,"locus YMR231W, strain pep5, stronger effect = lower value",0.986
same,normalized growth,"locus YMR263W, strain SAP30, stronger effect = lower value",0.966
same,normalized growth,"locus YMR307W, strain GAS1, stronger effect = lower value",0.966
same,normalized growth,"locus YNL067W, strain RPL9B, stronger effect = lower value",0.943
same,normalized growth,"locus YNL071W, strain lat1, stronger effect = lower value",1.01
same,normalized growth,"locus YNL153C, strain GIM3, stronger effect = lower value",0.93
same,normalized growth,"locus YNL183C, strain NPR1, stronger effect = lower value",0.975
same,normalized growth,"locus YNL209W, strain ssb2, stronger effect = lower value",0.996
same,normalized growth,"locus YNL233W, strain BNI4, stronger effect = lower value",0.815 (active)
same,normalized growth,"locus YNL248C, strain rpa49, stronger effect = lower value",0.986
same,normalized growth,"locus YNL250W, strain rad50, stronger effect = lower value",1
same,normalized growth,"locus YNL271C, strain bni1, stronger effect = lower value",0.979
same,normalized growth,"locus YNL298W, strain CLA4, stronger effect = lower value",0.982
same,normalized growth,"locus YNL307C, strain MCK1, stronger effect = lower value",0.674 (active)
same,normalized growth,"locus YNL322C, strain KRE1 (second series), stronger effect = lower value",1.01
same,normalized growth,"locus YNL322C, strain KRE1, stronger effect = lower value",0.945
same,normalized growth,"locus YNR049C, strain mso1, stronger effect = lower value",1.02
same,normalized growth,"locus YNR052C, strain pop2, stronger effect = lower value",0.997
same,normalized growth,"locus YOL012C, strain htz1",0.678
same,normalized growth,"locus YOL147C, strain pex11, stronger effect = lower value",0.975
same,normalized growth,"locus YOR001W, strain rrp6, stronger effect = lower value",0.997
same,normalized growth,"locus YOR061W, strain CKA2, stronger effect = lower value",0.978
same,normalized growth,"locus YOR069W, strain VPS5, stronger effect = lower value",0.982
same,normalized growth,"locus YOR070C, strain gyp1, stronger effect = lower value",0.981
same,normalized growth,"locus YOR080W, strain dia2, stronger effect = lower value",1
same,normalized growth,"locus YOR083W, strain WHI5, stronger effect = lower value",0.981
same,normalized growth,"locus YOR106W, strain vam3, stronger effect = lower value",0.981
same,normalized growth,"locus YOR136W, strain idh2, stronger effect = lower value",1
same,normalized growth,"locus YOR144C, strain elg1, stronger effect = lower value",0.975
same,normalized growth,"locus YOR184W, strain ser1, stronger effect = lower value",0.811 (active)
same,normalized growth,"locus YOR231W, strain MKK1, stronger effect = lower value",1.04
same,normalized growth,"locus YOR265W, strain rbl2, stronger effect = lower value",1.02
same,normalized growth,"locus YOR270C, strain vph1, stronger effect = lower value",0.973
same,normalized growth,"locus YOR290C, strain snf2, stronger effect = lower value",0.962
same,normalized growth,"locus YOR316C, strain cot1, stronger effect = lower value",0.993
same,normalized growth,"locus YPL051W, strain arl3, stronger effect = lower value",0.978
same,normalized growth,"locus YPL078C, strain atp4, stronger effect = lower value",0.968
same,normalized growth,"locus YPL106C, strain sse1, stronger effect = lower value",1.02
same,normalized growth,"locus YPL240C, strain hsp82, stronger effect = lower value",1
same,normalized growth,"locus YPL256C, strain CLN2, stronger effect = lower value",1.05
same,normalized growth,"locus YPR119W, strain clb2, stronger effect = lower value",0.975
same,normalized growth,"locus YPR141C, strain kar3, stronger effect = lower value",0.991
same,normalized growth,"locus YPR163C, strain tif3, stronger effect = lower value",0.849 (active)
same,normalized growth,"locus YPR167C, strain met16, stronger effect = lower value",0.963
same,normalized growth,"strain wtn01, stronger effect = lower value",0.931
